Screening data deposited in PubChem by National Center for Advancing Translational Sciences (NCATS).
p53ts 39C tox – kills p53ts cells at the nonpermissive temperature; Potency, µM (series often up to 46.1 µM), for inactives: at the top dose activity change, negative = cell killing, hits mostly cytotoxic; H1299-p53A138V viability at 39C, ATP luminescence, 24 h; AID 902; 130,000 tested, 1.5% active; further: on the % scale 0 is the no-effect control and ±100 the full control effect; nearly all actives have a fitted effect of over 55% in size
p53ts 32C kill – cytotoxicity in p53ts cells at permissive temperature. Potency, µM (highest dose often 46.1 µM), without a hit: top-dose activity change, negative = cytotoxicity, usual class: cytotoxic. H1299-p53A138V at 32C, ATP luminescence viability, 24 h. 130,000 tested, 0.93% active;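 further: 0% = DMSO and -100% = full killing by reference compound; nearly all actives have a fitted effect of over 55% in size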
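ATP-content luminescence (ATPlite) read-out after 24 h compound exposure at 32C in H1299-p53A138V cells (600/well). Tested up to 46 uM. Normalized to DMSO (0%) and 100 uM tamoxifen (100% killing); Hill-fit AC50.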
IkB signaling – suppresses IkB signaling in ABC-DLBCL reporter cells | ABC-DLBCL IkBa-CBG/CBR dual luciferase ratio, 4 h; response scale: scaled: untreated 0%, proteasome inhibitor 100% | Potency, µM (highest dose often 57.1 µM), without a hit: top-dose IkBa stabilization activation | 110,000 tested, 0.04% active | AID 445; active means well fitted curve in the direction sought with a large enough effect in the signal ratio, not every such curve was filed as active; inconclusive means small, poorly fitted or top-dose-only effect, or a change in a side signal; the % refers to the signal ratio;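 further: the direction sought is a rising ratio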
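Curves were fitted separately to fusion (green), unfused (red) and ratio luminescence, then classed by r2, magnitude and activity. Cells: OCI-Ly3, 4 h compound plus doxycycline at 37C; 10 uM MG-132 defined full response.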
Peg3 imprint – genomic imprint erasure induction. mouse ES Peg3-LacZ reporter, beta-gal luminescence, 40 h. Potency, µM (highest dose often 60.7 µM), inactives show at the highest dose activity change, positive = activation, most hits filed as activators. 110,000 tested, 0.02% active
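Readout: BetaGlo luminescence (5 min, room temp) for LacZ from the normally silent maternal Peg3 allele in female Peg3LacZ-Neo ES cells. Cells 300/well, 40 h, 37C, 5% CO2. Data normalized per plate to negative controls.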
* marks the source's active call; other numbers are inactive results; ? = inconclusive; . = not tested or not shown; ! = a repeat was not active; [ ] = another dose, or the depositor's remark. A selection: hits, their analogues and other compounds. The true share with any hit is near 1.8%. Unless noted, the call rests on the fitted dose curve; in most records, active means well fitted curve in the direction sought with a large enough effect; inconclusive means small, poorly fitted or top-dose-only effect, or another doubt; inactive means no such curve, though single readings can be large; an effect the other way counts as inactive or inconclusive. Potency means the concentration at half of the fitted maximal effect.

SMILES	p53ts 39C tox	p53ts 32C kill	IkB signaling	Peg3 imprint
Cc1ccc(C)c(CNC(=O)CN2C(=O)CSc3ccc(S(=O)(=O)N(C)C)cc32)c1	-7%	-10%	0%	-9%[10.9 µM]
Cc1ccc(C(Nc2ccccn2)c2ccc3cccnc3c2O)cc1 (stereo not drawn)	?	?	?	-17%[10.9 µM]
CCCc1nn2c(=O)cc(COC(=O)c3ccccc3NC(=O)c3ccc(OCC)cc3)nc2s1	10µM*	-11%	-1%	12%[10.9 µM]
N#Cc1cccc(NC(=O)c2cc3c(s2)-c2ccc(Cl)cc2SC3)c1	10µM*	?	-2%	-10%[10.9 µM]
COc1cccc(NC(=O)N(Cc2cn(C)c3ccccc23)C2CCCCC2)c1	?	-25%	?	-11%[10.9 µM]
Cc1[nH]n2c(=O)cc(C(C)(C)C)nc2c1-c1ccccc1	?	-18%	6%	-26%
CCC(=O)N1CCc2cc(S(=O)(=O)NC(C(=O)NCc3ccc(OC)cc3)C(C)C)ccc21 (stereo not drawn)	-15%	8%	1%	-13%[10.9 µM]
COc1ccccc1-c1nnc(NC(=O)c2ccc(S(=O)(=O)N(C)Cc3ccccc3)cc2)o1	13µM*	-2%	4%	-25%
Cc1cc2nc(-c3cccc(NC(=O)c4ccc(Br)o4)c3C)oc2cc1C	?	?	?	-24%
c1ccc(CSc2nnc(C3CCNCC3)o2)cc1	-3%	0%	-1%	-21%[10.9 µM]
Oc1cccc(/C=N/c2c(-c3ccco3)nc3ccccn23)c1	13µM*	?	.	.
COC(=O)c1ccccc1NC(=O)c1cc2c(s1)-c1ccccc1OC2	-11%	29%	?	-8%[10.9 µM]
COc1ccc(CC(=O)Nc2cccc(C(=O)O)c2C)cc1	5%	3%	1%	-19%
CCCCN(C)CCCNC(=O)Cn1ncc2c3ccccc3n(Cc3cc(C)ccc3C)c2c1=O	2.5µM*	-6%	0%	27%[10.9 µM]
Cc1cccc(C2C=C(c3ccc(F)cc3)Nc3nc4ccccc4n32)c1 (stereo not drawn)	10µM*	20µM*	?	-26%[10.9 µM]
C[C@@]12CC[C@H]3[C@H](CC=C4C[C@@H](O)CC[C@@]43C)[C@@H]1CC[C@@H]2N(CCO)CCO	-1%[9.22 µM]	-1%[9.22 µM]	-1%[11.4 µM]	.
COc1ccc(OCC(=O)Nc2cccc(OC)c2)cc1	-6%	-11%	?	2%
CCOc1ccc(NC(=O)Cn2c(=O)n(-c3ccccc3)c(=O)c3ccc(C(=O)NCc4ccc5c(c4)OCO5)cc32)cc1	13µM*	?	5%	-5%[10.9 µM]
COc1ccccc1CNc1nc(-c2ccc(C(=O)N(C)C)cc2)nc2ccccc12	-10%	1%	-4%[11.4 µM]	-26%
CC1CCCN(C(=O)CSc2c3c(nc4cc(Cl)ccc24)CCCC3)C1 (stereo not drawn)	?	25µM*	9%	-14%[10.9 µM]
O=C(/C=C/Nc1cccc(O)c1)c1ccccc1	7.9µM*	4µM*	?	-81%
O=C(CC1S/C(=N/N=C/c2cccs2)NC1=O)Nc1ccc(Cl)c(Cl)c1 (stereo not drawn)	8%	.	.	.
Cc1cc(C)c2c(=O)c3c(oc2c1)C(=O)N(Cc1ccc(F)cc1)C3c1cccc(O)c1 (stereo not drawn)	-10%	21%	?	17%[10.9 µM]
Cc1ccc(NC(=O)N(Cc2cn(C)c3ccccc23)C2CCCCC2)cc1C	13µM*	?	?	-14%[10.9 µM]
Cc1ccc2nc(-c3cc(NC(=O)COc4ccc(C)c(C)c4)ccc3Cl)oc2c1	13µM*	?	2%	-16%[10.9 µM]
SMILES	p53ts 39C tox	p53ts 32C kill	IkB signaling	Peg3 imprint
Cc1nc(CSc2nnc(C)s2)cs1	-2%	22%	-2%	-16%
COc1ccc(-n2nnnc2S(=O)(=O)CC(=O)N2CCCCC2)cc1	?	20µM*	?	-35%
Cc1ccc(NS(=O)(=O)c2ccc3[nH]c4c(c3c2)CCCCCC4)cc1Cl	25µM*	1%	?	-6%[10.9 µM]
CC(=O)OC[C@@H]1O[C@@H](O/N=C2/C[C@@H](O)[C@@H](O)[C@@H]3[C@@H]4C(=O)N(c5cccc(Oc6ccccc6)c5)C(=O)[C@H]4CC[C@@H]23)[C@H](OC(C)=O)[C@H](OC(C)=O)[C@@H]1OC(C)=O	17%[9.22 µM]	3%[9.22 µM]	.	.
CC(C)CNC(=O)NC1C(NC(=O)NCC(C)C)N(C)C(=O)N1C (stereo not drawn)	6.3µM*	5µM*	?	-62%
CCOCCCNCC(O)c1ccccc1 (stereo not drawn)	11%	.	.	.
COc1ccc(NC(=O)c2cnc[nH]2)cc1	13µM*	7.9µM*	2%	-20%[10.9 µM]
CCCCC(CC)CNC(=O)CCCc1nnc2n(CCC)c(=O)c3sccc3n12 (stereo not drawn)	7%	23%	?	2%[10.9 µM]
CC(=O)C(C(C)=O)c1c(Cl)c(O)c(O)c2c(C(=O)c3ccccc3)coc12	?	13µM*	?	-35%
CCc1ccc(-c2nc(CN3CCC(C(=O)NCCN(CC)c4ccccc4)CC3)c(C)o2)cc1	-4%	-1%	1%	?
COc1cccc(-c2nnc(Nc3nc4c(F)cccc4s3)o2)c1	13µM*	?	?	-44%
Cc1ccc(C(=O)Nc2ccccc2C(=O)NC(C(=O)O)C(C)C)cc1 (stereo not drawn)	10µM*	?	.	.
CCN1CCN(Cc2c(O)ccc3c(=O)c(Oc4ccccc4C(C)C)c(C(F)(F)F)oc23)CC1	18%	3%	?	-10%[10.9 µM]
Nc1cccc(-c2cn3ccsc3n2)c1	25µM*	?	3%	-45%[10.9 µM]
COc1cccc(C2=CC(c3ccccc3F)n3c(nc4ccccc43)N2)c1 (stereo not drawn)	10µM*	16µM*	?	-15%[10.9 µM]
Cc1c(N=c2c(=O)c3ccccc3c2=O)c(=O)n(-c2ccccc2)n1C	13µM*	10µM*	?	-47%
Cc1nn(CC(=O)NC2CCCCC2)c(=O)c2cc3cc(F)ccc3n12	-7%	4%	2%	10%[10.9 µM]
O=C1NCCCC2c3c(cc(Br)c(O)c3Br)OC12N1CCOCC1 (stereo not drawn)	9%	9%	-1%	-1%
C=C(CO)[C@H]1Cc2c(ccc3c2O[C@H]2COc4cc(OC)c(OC)cc4[C@@H]2C3=O)O1	.	.	9%[11.4 µM]	.
COc1ccc2nc(N3CCCC(C(=O)NCCCN4CCN(C)CC4)C3)sc2c1 (stereo not drawn)	10µM*	13µM*	1%	17%
CC1CCN(C(=O)CSc2c3c(nc4ccc(Cl)cc24)CCCC3)CC1	?	?	?	-8%[10.9 µM]
COc1ccc2oc(-c3ccc(C)c(NC(=O)c4ccc(-c5ccccc5[N+](=O)[O-])o4)c3)nc2c1	10µM*	-20%	?	-9%[10.9 µM]
COCCn1c(C)cc(C(=O)COC(=O)c2c(C)nn(Cc3ccccc3)c2C)c1C	11%	7%	?	10%
NNc1nncc2ccccc12	10µM*	7.9µM*	4%[25.6 µM]	-14%
COc1ccc2sc(NC(=O)c3ccco3)nc2c1	10µM*	10µM*	?	-85%
CCOc1ccc(C(=O)Nc2ccc3oc(-c4cccc5ccccc45)nc3c2)cc1	10µM*	-23%	7%	-10%[10.9 µM]
c1ccc(-c2ccc(-c3nc(-c4ccccn4)no3)cc2)cc1	3.2µM*	1.6µM*	?	-94%
CSC(=[SH+])N=N/C(=C1/C=CC=CN1)c1ccccn1.[Cu][Br]	.	.	.	-65%[10.9 µM]
